In all, about 360,000 compounds went through this assay and about 25,000 (6.9%) were called active. Not shown: some 9% with an inconclusive outcome. Only a selection was taken, and actives are over-represented in it overall. Values without a mark were called inactive. Calls come from the whole dose curve; as a rule, active = well fitted inhibition curve with a large enough effect; inconclusive = small, poorly fitted or top-dose-only effect; inactive = flat fitted curve, though single readings scatter.
molecular target: Luciferin 4-monooxygenase (Photinus pyralis) (UniProt P08659); test: qHTS profiling assay for firefly luciferase inhibitor/activator using purifed enzyme and Km concentrations of substrates (counterscreen for miR-21 project); conditions: purified FLuc, luminescence inhibition; series mostly up to 57.5 µM; activity change, negative = inhibition: at the top concentration; note: nearly all actives have a fitted effect of over 55% in size;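 for activity change, negative = inhibition: plate controls were vehicle for no effect and reference inhibitor for full effect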
Procedure, shortened: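 Biochemical qHTS of compounds, final roughly 60 µM downward over six points, against 10 nM purified firefly luciferase using Km concentrations of substrates (10 uM D-luciferin, 10 uM ATP) in Tris acetate pH 7.5 buffer; luminescence output.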
Potency is the fitted concentration of half-maximal effect.

Luciferin 4-monooxygenase (Photinus pyralis), sequence (P08659 whole entry, looked up): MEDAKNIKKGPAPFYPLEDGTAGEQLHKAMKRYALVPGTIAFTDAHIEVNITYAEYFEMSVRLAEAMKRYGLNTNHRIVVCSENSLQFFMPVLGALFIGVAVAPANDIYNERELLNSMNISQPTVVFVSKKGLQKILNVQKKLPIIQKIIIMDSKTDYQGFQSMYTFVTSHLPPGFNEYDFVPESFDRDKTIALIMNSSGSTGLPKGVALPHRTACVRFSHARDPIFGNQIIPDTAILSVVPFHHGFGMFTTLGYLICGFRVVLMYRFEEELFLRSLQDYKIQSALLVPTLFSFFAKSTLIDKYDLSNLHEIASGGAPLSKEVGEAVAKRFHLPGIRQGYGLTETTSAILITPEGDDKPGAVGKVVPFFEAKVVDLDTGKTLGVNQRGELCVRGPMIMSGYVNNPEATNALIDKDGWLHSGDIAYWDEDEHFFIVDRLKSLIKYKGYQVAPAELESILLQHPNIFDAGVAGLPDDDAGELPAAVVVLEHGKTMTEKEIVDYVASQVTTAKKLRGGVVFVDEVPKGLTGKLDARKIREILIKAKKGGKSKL

SMILES	activity change, negative = inhibition	Potency
Cc1ccc(/C=N/NC(=O)CN2CCN(Cc3ccccc3)CC2)s1	-3.1%	
CNC(=O)C(NC(=O)c1ccccc1)=C(C)C	-0.136%	
Cc1ccc(C(=O)CSc2nc(-c3ccccc3)nc3c2CCCC3)c(C)c1	-6.25%	
CCCCn1nc(C(=O)OCC(=O)Nc2sccc2C(N)=O)c2ccccc2c1=O	-1.34%	
Cc1cc(C)c(SCCc2ccncc2)c(C)c1	4.66%	
Cc1csc(NC(=O)CSc2nnc(-c3cccnc3)o2)n1	0.524%	
Cc1cccc(NC(=O)c2nnn(CC(=O)Nc3ccc(C(C)C)cc3)c2N)c1C	1.34%	
Cc1nc2ccc(S(=O)(=O)NC(C(=O)NCc3ccccc3Cl)C(C)C)cc2s1 (centres undefined)	-1.2%	
Nc1cccc(S(=O)(=O)Nc2ccc(SC(F)F)cc2)c1	-2.66%	
COc1ccc(NC(=O)CS(=O)(=O)c2ccccc2)cc1	-2.89%	
CCN(CC)C(=O)Oc1ccc(OC(=O)N(CC)CC)cc1	0.534%	
Cc1cccc(NC(=O)CSc2nc3[nH]ncc3c(=O)[nH]2)c1	-13.3%	
COc1ccccc1NC(=O)CN1C(=O)c2ccccc2Sc2ccc(C(=O)N3CCCC3)cc21	-10.2%	
O=C(NCCc1ccc(F)cc1)c1n[nH]c2ccccc12		16.9 µM (active)
CCOc1ccc(S(=O)(=O)Nc2nc3cc(OC)ccc3s2)cc1	2.11%	
COc1cccc(-c2nnc(SCC(=O)N3CCC(C)CC3)o2)c1	3.58%	
COCc1c(C(=O)OCC(=O)Nc2ccc(OC(F)F)cc2)oc2ccccc12	-0.0136%	
COC(=O)C(NS(=O)(=O)c1ccc(F)cc1)c1ccccc1 (centres undefined)	-0.463%	
Cc1ccccc1OCc1nc2c3cnn(-c4ccccc4F)c3ncn2n1	-0.731%	
O=C(NNC(=O)c1cc2c(s1)CCCC2)c1ccccc1		26.9 µM (active)
CC(=O)Nc1ccc(-c2nc3ccccc3o2)cc1		3.01 µM (active)
CCCN(C(=O)Cn1cc(S(=O)(=O)N2CCN(c3ccccc3F)CC2)c2ccccc2c1=O)c1cccc(C)c1	0.802%	

SMILES	activity change, negative = inhibition	Potency
O=C(Nc1ccccc1)OCc1cn(-c2ccc(Cl)cc2)nn1	-1.55%	
COc1ccccc1CNC(=O)C(Cc1ccccc1)NS(=O)(=O)c1ccc2c(c1)oc(=O)n2C (centres undefined)	-2.22%	
CC(C)(C)C1CCc2c(sc3nc(SCC(N)=O)nc(N)c23)C1 (centres undefined)		4.78 µM (active)
Cc1[nH]n(-c2ccccc2)c(=O)c1CCOC(=O)c1ccc(C(F)(F)F)cc1		21.3 µM (active)
Cc1cccc(NS(=O)(=O)c2cc(Cl)ccc2Cl)n1	-3.29%	
COc1cc(CNCCSc2nnnn2C)ccc1OCc1c(F)cccc1Cl	3.54%	
c1ccc(CN2CCC(N=C3NN=C(c4ccc5c(c4)OCCO5)CS3)CC2)cc1	-19.4%	
COc1ccc(/C=N/N(C)C2=NS(=O)(=O)c3ccccc32)cc1OC	-2.58%	
COc1ccc(CSc2nnnn2-c2ccc(C(=O)O)cc2)cc1	0.195%	
CCn1nnnc1SCC(=O)c1ccc(C)cc1C		6.75 µM (active)
C/C(N)=C(/C#N)C(=O)COC(=O)c1cc(-c2ccc(C)cc2)nc2ccccc12		9.53 µM (active)
Cc1ccc2c(c1)N(CC(=O)NCC1CCCO1)C(=O)CO2 (centres undefined)	0.178%	
Cc1cc(C)nc(NS(=O)(=O)c2ccc(NC(=O)c3cc(=O)c4ccc(C)c(C)c4o3)cc2)n1	-19.3%	
Cc1cnc(NC(=O)CSc2nnc(C)s2)s1	1.36%	
Cc1ccc(OCC(=O)Nc2ccc(OCc3cc(=O)n4c(C)csc4n3)cc2)cc1C	-0.234%	
Cc1nnc2n1N=C(c1ccccc1)CS2	-2%	
CCOC(=O)c1cc(C(C)C)sc1NC(=O)COC(=O)c1nccnc1N	12.3%	
O=C(NCCCc1ccccc1)c1ccc2c(c1)sc1nc(-c3ccc(F)cc3)cn12	-6.72%	
Cc1ccccc1-n1nc(C)c2c1N=C1C(Cl)=CC(Cl)=CN1C2c1ccc(C(=O)O)cc1 (centres undefined)	-8.87%	
O=C(Nc1ccccc1)O/N=C1/CCCc2occc21		16.9 µM (active)
CCOC(=O)c1ccc(N2C(=O)c3[nH]nc(-c4ccccc4)c3C2c2ccc(C(C)C)cc2)cc1 (centres undefined)	1.51%	
COc1ccc(NC(=O)NCc2ccc3c(c2)OCO3)c(OC)c1	6.28%	

SMILES	activity change, negative = inhibition	Potency
Cc1ccc(-c2nn3c(=O)cc(CN4CCN(S(=O)(=O)c5ccc(Cl)cc5)CC4)nc3s2)cc1	-1.26%	
CC(C)(C)[Si](OCC[C@@H]1C[C@@]1(C)[C@@H](NP(=O)(c1ccccc1)c1ccccc1)c1ccccc1)(c1ccccc1)c1ccccc1	1.82%	
CCOC(=O)c1cn(CC)c2cc(F)c(F)cc2c1=O	5.04%	
CCCNC(=O)C1CCN(c2nc3ccc(C)cc3[nH]2)CC1	-13.2%	
CCCCNC(=O)c1ccc2c(c1)NC(=O)C(C(C)C)N2 (centres undefined)	-6.51%	
COc1ccc(-n2nc(C(=O)NCC(=O)N3CCCCCC3)c3ccccc3c2=O)cc1Cl		3.38 µM (active)
Cc1cccc(C)c1NC(=O)CN1C(=O)C(C)Oc2ccccc21 (centres undefined)	1.07%	
CC(=O)NC(=S)Nc1ccc(NC(=O)c2cccnc2)cc1	-0.139%	
COc1ccc2c(-c3ccccc3)cc(SCC(=O)N(C)C3CCS(=O)(=O)C3)nc2c1 (centres undefined)	-10.2%	
COc1ccc(-c2cc(C(=O)Nc3sc4c(c3C(N)=O)CCCC4)no2)cc1	-17.3%	
CCN1C(=O)/C(=C2\SC(N3CCCCC3)=NC2=O)c2ccccc21		3.38 µM (active)
CC(C)(C)C1CCc2c(sc(NC(=O)c3ccccc3F)c2C(=O)N2CCCCC2)C1 (centres undefined)	-0.0444%	
Cc1cc(Nc2ccc(Cl)cc2)nc(N2CCOCC2)n1	-3.8%	
Cc1ccccc1Nc1nc(N)nc(CSc2nnc3ccccn23)n1	-15.6%	
O=C(CN1CCCSc2ccccc21)N1CCN(S(=O)(=O)c2cccc(F)c2)CC1	-1.34%	
Cc1ccc2nc(N3CCN(C(=O)c4ccco4)CC3)sc2c1		10.7 µM (active)
COc1ccccc1CNCc1ccc(C(=O)O)s1	2.57%	
CN(CC(=O)NCCN1CCOCC1)S(=O)(=O)c1ccc(F)cc1	2.29%	
COc1ccc(-c2onc(C)c2-c2ccc3c(c2)OCCO3)c(O)c1	-10.2%	
CCc1ccccc1NC(=O)c1ccc(F)c(S(=O)(=O)NC2CCCCCC2)c1	-2.22%	
Nc1ccc(C(=O)NCc2ccccc2)cc1	-5.23%	
COc1ccc(-c2nnn(Cc3nc(N)nc(N4CCCCC4)n3)n2)cc1	0.313%	

SMILES	activity change, negative = inhibition	Potency
CCCCc1ccc(NC(=S)NCCCN2CCOCC2)cc1	-1.41%	
C[C@@H]1NC(=O)[C@@]2(C)[C@@H](c3ccccc3)[C@H]3COc4ccccc4[C@@H]3N2C1=O	3%	
Cc1ccccc1NC(=O)c1cc2c([nH]c1=O)CC(C)(C)CC2=O	-15.2%	
O=C(O)c1cc(S(=O)(=O)Nc2ccc3cn[nH]c3c2)ccc1Br	-5.78%	
CC(=O)N1CCCc2cc(S(=O)(=O)N3CCC(C(=O)NCc4ccc(F)cc4)CC3)ccc21	-4.77%	
CCOC(=O)c1ccc(NC2=CC(c3ccc(OCC)cc3)N(c3ccc(C(=O)OCC)cc3)C2=O)cc1 (centres undefined)	-7.59%	
COc1ccc2cc(C3=CC(=O)C[C@H](c4ccc5c(c4)OCO5)C3)ccc2c1	3.7%	
CCOC(=O)N1CCN(Cc2nc3cc(NC(=O)CC)ccc3n2CC)CC1	0.0734%	
CCn1c(=O)c(=O)n(CC)c2cc(N3CCCCC3)c(NC(=O)c3ccc(Cl)cc3)cc21	2.47%	
Cc1cc(C(=O)COc2ccc(Br)cc2F)c(C)n1C1CC1		13.5 µM (active)
COC(=O)c1cnc(Nc2cc(C)ccc2OC)c2ccccc12	-11.7%	
COc1ccc(NC(=O)c2sc(N3CCOCC3)nc2-c2ccccc2)c(OC)c1	-2.03%	
CC(C)c1ccc(NC(=S)NC2CC3C=CC2C3)cc1 (centres undefined)		10.7 µM (active)
CC(=O)c1ccc(NC(=O)CSc2c(C(C)C)cnc3c2c(=O)n(C)c(=O)n3C)cc1	-12.3%	
O=C(Nc1ccccn1)C1CCN(S(=O)(=O)c2ccccc2)CC1		23.9 µM (active)
Nc1c(C(=O)c2cccs2)sc2nsc(SCCN3CCCCC3)c12		5.36 µM (active)
COc1cccc(CNC(=O)CCc2nc(-c3ccc(C)cc3)no2)c1	1.48%	
Nc1ccccc1SC(C[N+](=O)[O-])c1ccccc1 (centres undefined)		10.7 µM (active)
N#Cc1c(N2CCCCC2)nc(N)c2c(N)nc(SCC(=O)O)cc12		8.49 µM (active)
CCOC(=O)C1CCN(C(c2ccc(F)cc2)c2sc3nc(-c4ccco4)nn3c2O)CC1 (centres undefined)	-17.7%	
N#C/C(=C\c1ccccc1F)c1nc2ccccc2c(=O)[nH]1	7.06%	
COc1ccc(C2C(C(C)=O)=C(O)C(=O)N2c2nccs2)cc1 (centres undefined)	1.02%	

SMILES	activity change, negative = inhibition	Potency
COc1ccc(S(=O)(=O)Nc2ccccc2C(=O)N2CCCC2)cc1C	-1.28%	
COc1ccc(CC(=O)N2CC(=O)Nc3ccc(Br)cc3C2c2ccc(F)cc2)cc1OC (centres undefined)	0.675%	
O=C(O)CCC(=O)Nc1ccc(N2CCOCC2)cc1	-7.99%	
CCOc1ccc2oc(C(=O)N(CC)CC(=O)Nc3ccc(NC(C)=O)cc3)c(C)c2c1	-7.13%	
Cn1c(CC(=O)NNC(=O)c2ccccc2F)nc2ccccc21	2.54%	
O=C(O)c1ccccc1CSc1nc2ccccc2s1		19 µM (active)
CCCNC(=O)C1CCC(Cn2c(=O)c3sccc3n(Cc3ccccc3F)c2=O)CC1 (centres undefined)	-0.991%	
COc1ccc2oc(-c3ccc(C)c(NC(=O)c4sc5ccccc5c4Cl)c3)nc2c1	-8.93%	
CCCc1ccc(OCC(O)CN2CCN(CCO)CC2)cc1 (centres undefined)	-1.45%	
Cc1ccc(NC(=O)CSCC(=O)NC2CCCCC2)cc1	-3.2%	
O=C(/C=C/c1ccc(Cl)cc1)NCCCn1ccnc1	-9.77%	
COc1ccc(-n2cnc3cc(NCc4ccco4)ccc32)cc1		7.57 µM (active)
COC(=O)C(NC(C)=O)(Nc1nc2c(s1)CCCC2)C(F)(F)F (centres undefined)	-1.43%	
COc1ccc(/C=C2\SC(=S)N(CC(=O)NNC(=O)c3ccncc3)C2=O)cc1		5.36 µM (active)
CSCC[C@H](NC(=O)OC(C)(C)C)C(=O)N/N=C/c1cc2ccc(C)cc2nc1Cl	1.83%	
CCOC(=O)c1cc2c(=O)n3ccccc3nc2n(Cc2ccco2)c1=NC(=O)c1ccc(F)cc1	-0.239%	
Cc1nnsc1C(=O)NCc1c(F)cccc1Cl	-1.24%	
Cc1cccn2c(=O)c(/C=C3\SC(=S)N(CC(C)C)C3=O)c(NCCCOC(C)C)nc12	1.38%	
COc1cc(OC)c(C(=O)Nc2ccccc2-c2ccccc2)cc1OC	4.62%	
N#Cc1nc(/C=C/c2ccc(F)cc2)oc1NCc1ccc(F)cc1	-12.8%	
Cc1sc(C2C(C#N)=C(N)N(c3cccc(Cl)c3)C3=C2C(=O)CCC3)cc1CN1CCOCC1 (centres undefined)	0.0548%	

From PubChem BioAssay AID588342 (National Center for Advancing Translational Sciences (NCATS), 2011)
